Laboratory results taken from the OligoGym collection.

These sequences were tested against GAB3 (assay: pooled miR-30 sensor sort-seq; sequence = guide strand). Conditions: shRNA.

First: TTTCGATGTAGCTTTCTTCGTC
Second: TAGTACTCCAAGACATCGGGGT
The sensor-assay potency score (higher = more potent) of the first is lower: 0.694 for the first, 0.697 for the second.

Going from TTTTGTGCTCTGGAGAGCCTGT to TTGACCAGCTATCACATCTGGT, the sensor-assay potency score (higher = more potent) rises from -0.572 to -0.37.

Going from TTGCAGACCTGACTGATGCTGT to TTGACCTGTGTTGACCATCAGT, the sensor-assay potency score (higher = more potent) falls from 0.324 to -0.72.

In the case of TTGAGATCTCTATTCACTGGGG, the sensor-assay potency score (higher = more potent) is reported as 0.467.

What follows are sequences tested against GABBR1 in the same assay as above. Conditions: shRNA.

Going from TAGACAAATTGCACATGCCTAC to TAGCCAATCTTCTTGTAGCTGC, the sensor-assay potency score (higher = more potent) rises from -0.546 to -0.0319.

Going from TCCTTCTTTGTGAAGACCGTGT to TTCTGTGACAAGGAGAGGGTGT, the sensor-assay potency score (higher = more potent) rises from -0.749 to 0.0904.

First: TTCTCCTTCTCCAACAGCCGGG
Second: TTGTTGTTGGTCGATGACCCTG
The sensor-assay potency score (higher = more potent) of the first is higher: -0.705 for the first, -1.05 for the second.

Going from TAGTTTCTCCACAAATTCCTGG to TGAGGTTCCACATCCTAGCAGC, the sensor-assay potency score (higher = more potent) rises from -0.496 to -0.132.

Going from TTGGATAGCATGTTCTTCCCAG to TAGGTCCATCTGTCTATCCCAA, the sensor-assay potency score (higher = more potent) falls from 0.0924 to -0.913.

Going from TTCAGCATGACAATCTCAGTTG to TTTTCAAAGAGTTTCACGCGGG, the sensor-assay potency score (higher = more potent) rises from -0.723 to -0.189.

Compared with TAGTCCGGCAGGATGTCCCTGC, TTCTCATCAACTATCCACTGGA is higher in sensor-assay potency score (higher = more potent): -0.16 for the first, 0.124 for the second.

Compared with TTGTGAGTGTAGACTGAGGGTA, TAGTACATGAATGCAATGGAGA is lower in sensor-assay potency score (higher = more potent): -0.0666 for the first, -0.803 for the second.

Going from TTGAGATTCGGGGAGATCCTTC to TCTTGGTGAACATGGAACCGTA, the sensor-assay potency score (higher = more potent) falls from -0.396 to -1.08.

Compared with TGGATCACACTTGCTGTCGTGG, ATGGTAGCAATCTTCTTCCAGC is lower in sensor-assay potency score (higher = more potent): -0.99 for the first, -1.28 for the second.

With TAAGACTTGGAGCAGATTCGGA the sensor-assay potency score (higher = more potent) was -0.862.

These sequences were tested against GABRA1 in the same assay as above. Conditions: shRNA.

Going from TCTGCTACAACCACTGAGCGTG to TTAAATATCTGTTAAACTCTAT, the sensor-assay potency score (higher = more potent) rises from -0.543 to -0.0161.

Going from TTTCTTGTATCTTTGAACCATC to TTACACGCTCTCCCAATCCTGG, the sensor-assay potency score (higher = more potent) falls from -0.813 to -1.04.

Going from TAGCTTGTGAAATTTAGGCAGG to TATATCATTGGATAGCAGCTTT, the sensor-assay potency score (higher = more potent) rises from -0.747 to -0.213.

Compared with TAAACAACTTCTGCTCTTGTAT, TATTTATCTCTAAAACATCTGG is lower in sensor-assay potency score (higher = more potent): -0.033 for the first, -0.271 for the second.

Going from TATATATCTACAAATGACCTAG to TACAATGAGCAACTGCACCTTT, the sensor-assay potency score (higher = more potent) falls from 0.243 to 0.167.

For TTGTATAAGCATAACTTCCAAA, the sensor-assay potency score (higher = more potent) was -0.726.
